The results in this text go back to PubChem BioAssay.

One may read the inhibition as the change of the read-out against control, counted positive when it falls.

Several values for one entry are separate records, joined by “and”; a condition that tells them apart may be missing. Identical values can stand only once. For part of these data: Potency and affinity values are given separately. Activity calls are given as the source filed them.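 Rule for the calls, unless noted: active = luciferase signal above three times the same-plate solvent-only control wells; inactive = the rest.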

The target in experiment [1] is 6-phosphogluconate dehydrogenase, decarboxylating (Homo sapiens) (UniProt P52209). Put plainly: inhibition of human phosphogluconate dehydrogenase – biochemical, recombinant enzyme, NADPH absorbance, primary screen (AID 1159550;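 active = at least 20% inhibition of 6-phosphogluconate dehydrogenase activity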). The note with it: recombinant 6PGD, NADPH absorbance 341 nm; at 10 µM; stronger effect = higher value.
6-phosphogluconate dehydrogenase, decarboxylating (Homo sapiens), sequence (P52209 whole entry, looked up): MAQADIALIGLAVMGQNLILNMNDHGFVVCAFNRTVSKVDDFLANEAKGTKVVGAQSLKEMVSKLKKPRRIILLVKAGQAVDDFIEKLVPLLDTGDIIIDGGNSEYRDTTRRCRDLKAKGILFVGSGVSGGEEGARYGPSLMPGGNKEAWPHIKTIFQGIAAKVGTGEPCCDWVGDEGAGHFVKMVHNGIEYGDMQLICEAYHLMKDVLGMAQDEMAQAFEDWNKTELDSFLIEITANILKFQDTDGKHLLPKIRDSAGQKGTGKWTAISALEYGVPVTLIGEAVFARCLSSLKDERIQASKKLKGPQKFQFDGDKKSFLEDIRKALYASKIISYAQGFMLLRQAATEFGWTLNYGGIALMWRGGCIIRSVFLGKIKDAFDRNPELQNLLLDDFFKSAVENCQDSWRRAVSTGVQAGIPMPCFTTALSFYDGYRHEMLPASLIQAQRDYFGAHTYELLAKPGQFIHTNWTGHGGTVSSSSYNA
Experiment [2] in a line: EMT-state selective cytotoxicity in co-culture – imaging, PC-3E GFP, TEM4-18 mCherry, primary screen (AID 1345086;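 active = compounds killing one labelled cell type while sparing the other, by normalised counts and ratio limits, not self-fluorescent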;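 for all read-outs here: cells exposed to compound for 72 h before imaging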;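 for red/green cell ratio (normalised): normalised mesenchymal count divided by normalised epithelial count so high means epithelial killing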). The note with it: PC-3E GFP / TEM4-18 mCherry co-culture, imaging cell counts, at 1 µM; for red/green cell ratio (normalised): actives lie on both sides.
The test system of experiment [3] is Aerobactin synthetase IucA (Klebsiella pneumoniae hvKP1). Description: IucA enzyme inhibition, primary screen, biochemical, Spectrum library (AID 1346200; call rule not given here;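 note: 100% = wells without compound and 0% = wells lacking enzyme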). The note with it: malachite green pyrophosphate, A620, at 8 µM, stronger effect = lower value.
In experiment [4] the target is Mitogen-activated protein kinase 7 (Homo sapiens) (UniProt Q13164). Put plainly: Gal4-ERK5 driven luciferase induction – cell-based, HTS, primary screen (AID 1508626).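 Note: luciferase driven by Gal4-ERK5 fusion binding five Gal4 sites before minimal TATA.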 The note with it: HeLa Gal4-ERK5 transactivation, 18 h, at 5 µM, stronger effect = higher value.
Mitogen-activated protein kinase 7 (Homo sapiens), sequence (Q13164 whole entry, looked up, the tested form may be a part): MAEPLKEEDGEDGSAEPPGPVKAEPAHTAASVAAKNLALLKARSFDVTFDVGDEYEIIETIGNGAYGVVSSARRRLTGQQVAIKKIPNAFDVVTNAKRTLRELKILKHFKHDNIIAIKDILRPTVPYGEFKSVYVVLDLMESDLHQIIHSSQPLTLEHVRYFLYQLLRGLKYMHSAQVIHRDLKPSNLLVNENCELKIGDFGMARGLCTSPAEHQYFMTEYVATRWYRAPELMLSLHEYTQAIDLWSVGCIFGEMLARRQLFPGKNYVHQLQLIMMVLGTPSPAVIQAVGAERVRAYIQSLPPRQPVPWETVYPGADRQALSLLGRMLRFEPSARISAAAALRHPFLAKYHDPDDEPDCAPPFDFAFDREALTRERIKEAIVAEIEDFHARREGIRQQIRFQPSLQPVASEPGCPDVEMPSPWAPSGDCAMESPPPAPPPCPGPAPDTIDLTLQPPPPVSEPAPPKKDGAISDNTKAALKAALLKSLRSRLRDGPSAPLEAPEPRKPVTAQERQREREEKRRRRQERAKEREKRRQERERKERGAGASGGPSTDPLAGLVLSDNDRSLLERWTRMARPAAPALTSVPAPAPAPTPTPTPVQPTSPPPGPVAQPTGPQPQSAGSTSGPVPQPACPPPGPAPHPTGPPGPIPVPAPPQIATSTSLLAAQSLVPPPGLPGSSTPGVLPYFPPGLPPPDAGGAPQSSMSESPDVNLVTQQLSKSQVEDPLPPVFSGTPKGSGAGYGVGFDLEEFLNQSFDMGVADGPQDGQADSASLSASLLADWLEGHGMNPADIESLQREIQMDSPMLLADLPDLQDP
Experiment [5] in a line: blockers of polyQ-driven CASP3 activation – cell-based (AID 1583). The note with it: polyglutamine-induced caspase-3 activation, cell assay; stronger effect = higher value;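 tested at 10 µM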.
Experiment [6] is described as follows: yeast 75Q aggregation reduction – 75Q-TubU reporter (AID 1593). The note with it: Yeast 75Q polyglutamine aggregation reporter.
Experiment [7] can be described thus: restoration of touch response, mutant HTT neurons – whole organism, C. elegans mechanosensory neurons, N-terminal huntingtin (AID 1599). The note with it: C. elegans polyQ-huntingtin mechanosensory neurons, stronger effect = higher value.
Experiment [8] in a line: blockers of cytochrome c efflux from mitochondria – biochemical, purified mitochondria (AID 1603).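 Note: mouse liver mitochondria challenged with calcium chloride; signal normalized to the plate average as 100%.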 The note with it: stronger effect = lower value.
The nature of experiment [9]: polyglutamine aggregate formation blockers (AID 1604). The note with it: polyglutamine-induced protein aggregation inhibition assay; stronger effect = higher value; tested at 2.5 µM.
Experiment [10] is described as follows: glutamate transport activators, MN-1 cells, MN-1 cell line (AID 1612).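 Note: tested at 1 µM final; 0% = mean of DMSO vehicle wells on each plate; positive means more glutamate uptake than control and negative means less.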 The note with it: MN-1 motor neuron cells, stronger effect = higher value.
Experiment [11] in a line: GFP-Q80 aggregate reduction, neuronal-like cells, cell-based, NGF-treated PC12, GFPQ80 (AID 1614).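 Note: lower means fewer inclusions and 0 means no inclusions at all.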 The note with it: PC12 NGF-treated GFP-polyQ80 inclusion reduction.
Experiment [12] is described as follows: 75Q-TubH aggregate inhibition, S. cerevisiae, yeast (AID 1616). The note with it: S. cerevisiae 75Q-TubH polyglutamine aggregation suppression; stronger effect = higher value.
[13] abbreviates: measured here: epithelial PC-3E GFP cell survival.
Where [14] appears, read: measured here: mesenchymal TEM4-18 mCherry cell survival.
Where [15] appears, read: counts scaled to control wells, 1 = unselective.

In the case of `N#Cc1c(Cl)c(Cl)c(Cl)c(C#N)c1Cl`, the inhibition in experiment [1] was -66.6% (inactive). Also, the red/green cell ratio (normalised) in experiment [2] was 0.93 (inactive). Further, the normalised cell number in experiment [2] (setting [13]) and in experiment [2] (setting [14]) was 0.04 each time. In [3], the activity remaining is 108% (inactive). In experiment [4], the luciferase signal is 604 AU (active).
For `COc1cc2c(cc1OC)[C@@H]1C(=O)c3ccc4oc(C(C)C)cc4c3O[C@@H]1CO2`, in [1], the inhibition was 4.17% (inactive). Also, in [2], the red/green cell ratio (normalised) was 0.79 (inactive). Further, the values for the normalised cell number in experiment [2] (setting [13]) and in [2] (setting [14]) were 1.25 and 0.98, respectively. In addition, the activity remaining in [3] was 104% (inactive). Further, in experiment [4], the luciferase signal was 76 AU (inactive).
As for `CC1(C)C2CC(=O)[C@]3(C)C(CC[C@@]4(C)[C@H](c5ccoc5)OC(=O)C5OC543)[C@@]2(C)[C@@H](O)C[C@H]1O` (stereo not given in full), the inhibition in [1] was -2.4% (inactive). The red/green cell ratio (normalised) in [2] was 1.04 (inactive). For the same compound, the figures for the normalised cell number in [2] (setting [13]) and in [2] (setting [14]) were 0.78 and 0.8, respectively. Moreover, the activity remaining in experiment [3] was 107% (inactive). Further, in experiment [4], the luciferase signal was 80 AU (inactive).
`C=C(C)c1cc2cc(C(C)=O)c(O)cc2o1`: the inhibition in experiment [1] was 13.2% (inactive). Further, the red/green cell ratio (normalised) in [2] is 0.8 (inactive). Besides, the normalised cell number was 1.14 in experiment [2] (setting [13]) and 0.92 in [2] (setting [14]). Besides, the activity remaining in [3] is 104% (inactive). For the same compound, in experiment [4], the luciferase signal was 64 AU (inactive).
For the compound `COC(=O)NC(=S)Nc1ccccc1NC(=S)NC(=O)OC`, the inhibition in [1] was -13.9% (inactive). Moreover, the red/green cell ratio (normalised) in [2] was 0.85 (inactive). In addition, the results for the normalised cell number in [2] (setting [13]) and in [2] (setting [14]) were 1.16 and 0.98, respectively. Also, in experiment [3], the activity remaining is 110% (inactive). The luciferase signal in [4] was 8 AU (inactive).
On to `O=c1cccc2n1CC1CC2CN2CCCC[C@@H]12` (stereo not given in full), for which, in experiment [1], the inhibition was 1.69% (inactive). In addition, the red/green cell ratio (normalised) in [2] (setting [15]) is 1.02 (inactive). Further, the figures for the normalised cell number in experiment [2] (setting [13]) and in [2] (setting [14]) were 0.92 and 0.94, respectively. Further, the activity remaining in [3] was 116% (inactive). Moreover, the luciferase signal in experiment [4] is 56 AU (inactive).
With `CN1CCCCC1c1ccc(-c2cccnc2)nc1` (stereo not given), the inhibition in experiment [1] is -0.658% (inactive). For the same compound, the red/green cell ratio (normalised) in experiment [2] (setting [15]) is 1.09 (inactive). The normalised cell number in experiment [2] (setting [13]) amounted to 0.96; in experiment [2] (setting [14]), 1.04. For the same compound, the activity remaining in experiment [3] is 113% (inactive). In addition, the luciferase signal in experiment [4] is 52 AU (inactive).
On to `COc1cc([C@@H]2c3cc4c(c(O)c3C[C@H]3COC(=O)[C@@H]32)OCO4)cc(OC)c1OC`, for which the inhibition in [1] was -17.8% (inactive). Further, the red/green cell ratio (normalised) in experiment [2] was 0.83 (inactive). Besides, the normalised cell number in [2] (setting [13]) stood at 0.2; in [2] (setting [14]) it was 0.16. Moreover, the activity remaining in experiment [3] is 116% (inactive). Moreover, the luciferase signal in experiment [4] is 16 AU (inactive).
Regarding `O=[N+]([O-])c1ccc(O)c([N+](=O)[O-])c1`, the inhibition in experiment [1] was -2.82% (inactive). Besides, the red/green cell ratio (normalised) in [2] is 0.86 (inactive). The normalised cell number in [2] (setting [13]) was 1.08; in [2] (setting [14]), 0.93. In addition, in [3], the activity remaining was 110% (inactive). Besides, the luciferase signal in [4] was 44 AU (inactive).
In the case of `C/C=C/c1ccc2c(c1)OCO2`, in experiment [1], the inhibition was -4.44% (inactive). For the same compound, the red/green cell ratio (normalised) in [2] is 0.96 (inactive). Besides, the normalised cell number was found to be 1.11 in [2] (setting [13]) and 1.06 in experiment [2] (setting [14]). Besides, in [3], the activity remaining was 80.6% (inactive). In experiment [4], the luciferase signal was 296 AU (active).
`COc1c2c(cc3c1OCO3)CC[N+](C)=C2`: the inhibition in experiment [1] was 8.25% (inactive). Besides, the red/green cell ratio (normalised) in [2] (setting [15]) was 1.03 (inactive). Besides, the normalised cell number was found to be 0.97 in experiment [2] (setting [13]) and 1 in experiment [2] (setting [14]). For the same compound, the activity remaining in experiment [3] was 99.6% (inactive). Also, the luciferase signal in experiment [4] is 20 AU (inactive).
As for `COC(=O)[C@]1(C)CC[C@]2(C)CC[C@]3(C)C4=CC=C5C(=CC(=O)C(O)=C5C)[C@]4(C)CC[C@@]3(C)[C@@H]2C1`, the inhibition in experiment [1] is 9.49% (inactive). In addition, the red/green cell ratio (normalised) in experiment [2] was 0.14 (inactive). In addition, the normalised cell number in experiment [2] (setting [13]) worked out at 0.01; in [2] (setting [14]), 0. In addition, in [3], the activity remaining was 87.2% (inactive). Also, in [4], the luciferase signal was 152 AU (inactive).
Turning to `COc1cc(OC)c2c(c1)O[C@H](c1ccc(OC)c(OC)c1)[C@@H](O)C2`, the inhibition in [1] was 14.9% (inactive). Also, the red/green cell ratio (normalised) in experiment [2] was 0.81 (inactive). In addition, the normalised cell number in [2] (setting [13]) was 0.96; in experiment [2] (setting [14]), 0.78. Also, in experiment [3], the activity remaining is 111% (inactive). Further, in experiment [4], the luciferase signal is 32 AU (inactive).
For `C/C=C(/C)C(=O)O[C@H]1CC[C@@]2(C)[C@@H]3CC[C@H]4[C@]5(O)C[C@H](O)[C@@]6(O)[C@@H](CN7C[C@@H](C)CC[C@H]7[C@@]6(C)O)[C@]5(O)C[C@@]42O[C@]13O`, the inhibition is -10.4% in experiment [5] and -10.1% (inactive) in experiment [1]. The compound further gave a score in [6] of 1.23. The rescue above control in [7] worked out at 6.62. In experiment [8], the cytochrome c release ratio is 0.66. Also, the inhibition of aggregation in experiment [9] was 73.8%. Further, the glutamate uptake change in experiment [10] was found to be 7.49%. The inclusion score in experiment [11] is 2. The same compound showed an aggregation suppression score in [12] of 1.05. Besides, the red/green cell ratio (normalised) in [2] was 0.76 (inactive). The normalised cell number in experiment [2] (setting [13]) amounted to 1.31; in experiment [2] (setting [14]), 1. In addition, the activity remaining in experiment [3] is 98.9% (inactive). Further, the luciferase signal in [4] was 96 AU (inactive) and 56 AU (inactive).
For the compound `CCOC(=O)C1C(C=C(C)C)C1(C)C` (stereo not given), the inhibition in experiment [1] is -0.74% (inactive). Moreover, the red/green cell ratio (normalised) in [2] is 0.99 (inactive). Further, the values for the normalised cell number in experiment [2] (setting [13]) and in [2] (setting [14]) were 1.19 and 1.18, respectively. Also, the activity remaining in experiment [3] was 107% (inactive). In addition, the luciferase signal in [4] is 60 AU (inactive).
With `NC(=O)c1ccc(N)nc1`, the inhibition in experiment [1] is 1.26% (inactive). For the same compound, the red/green cell ratio (normalised) in experiment [2] is 0.93 (inactive). For the same compound, the normalised cell number was 1.22 in [2] (setting [13]) and 1.14 in experiment [2] (setting [14]). Further, the activity remaining in experiment [3] is 120% (inactive). In addition, the luciferase signal in experiment [4] was 24 AU (inactive).
Take `COc1ccc(C(=O)O)cc1OC`: the inhibition in experiment [1] was 7.84% (inactive). Also, the red/green cell ratio (normalised) in experiment [2] was 0.77 (inactive). Moreover, the figures for the normalised cell number in experiment [2] (setting [13]) and in experiment [2] (setting [14]) were 1.22 and 0.94, respectively. Besides, the activity remaining in [3] is 78.5% (inactive). For the same compound, the luciferase signal in [4] is 40 AU (inactive).
In the case of `COc1cc2occc2c2oc(=O)ccc12`, the inhibition in experiment [1] was 11.9% (inactive). Besides, the red/green cell ratio (normalised) in experiment [2] was 1.13 (inactive). Besides, the normalised cell number stood at 1 in experiment [2] (setting [13]) and 1.14 in experiment [2] (setting [14]). For the same compound, in experiment [3], the activity remaining is 121% (inactive). Also, the luciferase signal in experiment [4] is 84 AU (inactive).
As for `O=C1C=C2C(=CCOC2O)O1` (stereo not given), the inhibition in [5] is 71.1%; in experiment [1] it was 4.22% (inactive). This compound also registered a score in experiment [6] of 1.15. Moreover, in experiment [7], the rescue above control was -6.1. Besides, in [8], the cytochrome c release ratio is 0.78. In addition, the inhibition of aggregation in experiment [9] amounted to 0%. The glutamate uptake change in experiment [10] was -4.18%. Further, the aggregation suppression score in [12] is 0.84. Moreover, the red/green cell ratio (normalised) in experiment [2] is 0.44 (inactive). Moreover, the normalised cell number in [2] (setting [13]) was 0.14; in experiment [2] (setting [14]), 0.06. The activity remaining in experiment [3] was 124% (inactive). The luciferase signal in experiment [4] was 3170 AU (active).
For `CC[C@@]1(O)C[C@H](O)c2c(cc3c(c2O)C(=O)c2c(O)ccc(O)c2C3=O)[C@H]1C(=O)OC`, the inhibition in experiment [1] was 10.8% (inactive). Besides, the red/green cell ratio (normalised) in experiment [2] is 0.85 (inactive). In addition, the normalised cell number in experiment [2] (setting [13]) was found to be 0.96; in experiment [2] (setting [14]) it was 0.82. Also, the activity remaining in experiment [3] is 112% (inactive). In addition, in [4], the luciferase signal was 52 AU (inactive).
